KCNH2 3.1 block – inhibitors of human KCNH2 3.1 potassium channel isoform; U2OS KCNH2 3.1, thallium flux FluxOr; active compounds read low; activity change, % (tested at about 1.8 µM); hit rate 0.95% among 340,000; AID 720553;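 active = maximum activity change below -70%; inconclusive = maximum activity change from -70% to -50%; inactive = maximum activity change above -50%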;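 also: thallium influx rate constant from kinetic fluorescence after stimulation buffer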
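We transduce U2OS cells with the mutant 3.1 virus, culture them overnight, load FluxOr with Red40 quencher for 45 min, then add stimulation buffer and read kinetically for 2 min to derive a normalized rate constant.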
MBNL1 CUG block – MBNL1-poly(CUG) RNA binding inhibition; Q9NR56; TR-FRET MBNL1-His/biotin-(CUG)12 binding, 665/545 ratio; Potency, µM (doses to about 57.5 µM), hits mostly inhibitors; hit rate 0.036% among 280,000; AID 2675; active = well fitted inhibition curve with a large enough effect in the signal ratio, with a control signal flat, not every such curve was filed as active; inconclusive = small, poorly fitted or top-dose-only effect, or effect the other way, or a change in a side signal; inactive = no such curve, though single readings can be large or run the other way; the % refers to the signal ratio
Target sequence (Q9NR56 whole entry, looked up): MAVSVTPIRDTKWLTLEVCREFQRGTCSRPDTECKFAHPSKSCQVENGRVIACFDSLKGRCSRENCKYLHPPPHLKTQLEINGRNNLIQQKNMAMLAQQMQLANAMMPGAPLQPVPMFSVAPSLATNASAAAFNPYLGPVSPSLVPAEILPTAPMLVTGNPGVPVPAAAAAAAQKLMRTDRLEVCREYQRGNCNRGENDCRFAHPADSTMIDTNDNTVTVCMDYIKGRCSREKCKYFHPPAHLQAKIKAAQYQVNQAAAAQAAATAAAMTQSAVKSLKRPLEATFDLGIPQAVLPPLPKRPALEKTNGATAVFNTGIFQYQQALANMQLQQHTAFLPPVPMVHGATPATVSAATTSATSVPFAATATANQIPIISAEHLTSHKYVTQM
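TR-FRET between His-tagged MBNL1 and biotin-(CUG)12 RNA, detected with Tb anti-His antibody (0.055 ng/ul) and streptavidin-XL665 (5 nM), 60 min at room temperature. Compounds titrated 92 nM to 58 uM; 665/545 nm ratio normalized to buffer and complex controls.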
hERG WT inh – KCNH2 (human, wildtype) channel inhibition; Q12809; activity change, % at 1.84 µM; U2OS, BacMam KCNH2, thallium flux FluxOr; active compounds read low; hit rate 0.37% among 340,000;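 active = maximum activity change below -70%; inconclusive = maximum activity change between -70% and -50%; inactive = maximum activity change above -50%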
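U2OS cells transduced with wild-type KCNH2 virus are loaded with FluxOr dye for 45 min, and thallium flux is measured in kinetic reads before and after stimulation buffer. Rate constants are normalized to DMSO controls.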
CBFb-RUNX1 inh – blocks binding between human CBF-beta and RUNX1; AlphaScreen CBFb-His/RUNX1-biotin binding, biochemical; Potency, µM (highest dose often 59.8 µM), hits mostly inhibitors; 230,000 tested, under 10 active; AID 1477
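Inhibition was taken as any reduction in AlphaScreen signal from the CBF-beta–RUNX1 pair (His and biotin tags, 30 nM each), measured after compound (15 min) and bead (90 min) incubations at room temperature.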
PLK1 PBD block – PLK1 (human) polo-box domain binding inhibition | Potency, µM, most hits filed as inhibitors | hit rate 2.8% among 360,000 | AID 720504 | Plk1 PBD binding of FITC phosphopeptide, fluorescence polarization | P53350; also: series mostly up to about 57 µM; nearly all actives have a fitted effect of over 65% in size
VDR inhibitor – blocks the human vitamin D receptor. P11473. hit rate 0.93% among 400,000. VDR-SRC2-3 peptide fluorescence polarization, 2 h. Potency, µM, most hits filed as inhibitors. AID 504847
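Reagent solutions, kept cold and dark, are dispensed first; compounds are then pinned in at 23 nl, plates briefly spun, and incubated 2 h at ambient temperature. Inhibition of VDR–SRC2-3 peptide binding is read by fluorescence polarization.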
Numbers stand for hits; . = inactive; ? = inconclusive; / = no result shown; ! = not active in a repeat; [ ] = another dose, or the depositor's remark. Shown are actives, neighbours in structure and some others; about 3.8% of the full set was active somewhere. Unless noted, calls follow the shape of the dose curve; as a rule, active = well fitted curve in the direction sought with a large enough effect; inconclusive = small, poorly fitted or top-dose-only effect, or another doubt; inactive = no such curve, though single readings can be large; an effect the other way counts as inactive or inconclusive.

SMILES | KCNH2 3.1 block | MBNL1 CUG block | hERG WT inh | CBFb-RUNX1 inh | PLK1 PBD block | VDR inhibitor
Cc1ccc2c(c1)sc1nc(-c3cc4cc(Cl)ccc4oc3=O)cn12 | / | / | / | / | / | .
CCCNC(=O)c1noc2c1CCc1cc(OC)ccc1-2 | . | . | . | . | 27µM | .
Cc1[nH][nH]c(=O)c1[C@@H](c1ccccc1[N+](=O)[O-])C(C#N)C#N | . | / | . | . | 24µM | ?
COc1ccccc1NC(=O)CSc1oc(-c2ccco2)nc1S(=O)(=O)c1ccc(C)cc1 | / | / | / | / | / | .
Cc1cc(C)c(SSc2nnnn2-c2ccccc2)c(C)c1 | . | / | . | / | 3µM | /
COc1ccc(CCNC(=O)CSc2cn(CCNC(=O)c3ccccc3F)c3ccccc23)cc1OC | / | / | / | / | / | .
COC(=O)CN1C2=NCCCN2c2ccccc21 | . | . | . | . | . | .
CCCN(CCC)CC(O)CN(c1ccccc1)S(=O)(=O)c1ccc(C)cc1 (centres undefined) | -81 | . | -96 | . | . | .
CCN(CC)c1nn2c(=O)c(C(=O)NCc3cccc(OC)c3OC)cnc2s1 | / | / | / | / | / | .
Cc1ccc2nc(CCc3nc4ccc(C)cc4o3)oc2c1 | . | . | . | . | 6µM | ?
Fc1ccc(/C=N/Nc2nccnc2Cl)cc1 | . | . | . | / | . | .
CC1C(=O)N(Cc2ccc([N+](=O)[O-])cc2)c2ccccc2N1C(=O)c1c(F)cccc1F (centres undefined) | . | . | -79 | / | ? | .
CCC(C)C1NC(=O)C(Cc2ccc(O)cc2)NC(=O)C(N)CSSCC(C(=O)N2CCCC2C(=O)NC(CC(C)C)C(=O)NCC(N)=O)NC(=O)C(CC(N)=O)NC(=O)C(CCC(N)=O)NC1=O (centres undefined) | / | / | / | . | / | 13µM!
CSc1ccc(Nc2nn(-c3ccc(OC(F)(F)F)cc3)nc2C(C)=O)cc1 | / | / | / | / | / | .
CCC(=O)Nc1ccc(OC)cc1OC | . | . | . | . | 6.7µM | ?
O=C(O)CCC(=O)N1CCc2cc(S(=O)(=O)N3CCN(c4ccc(F)cc4)CC3)ccc21 | -101.0 | . | . | . | . | .
Cc1ccccc1NC(=O)CSc1n[nH]c(-c2ccco2)n1 | . | . | . | . | . | .
COc1cccc(NC(=O)CN2CCCN(S(=O)(=O)c3ccc(Br)cc3)CC2)c1 | / | / | / | / | / | .
CC(Sc1ccc2nnc(-c3ccc(F)cc3)n2n1)C(=O)O (centres undefined) | . | ? | . | . | 27µM | ?
Cc1ccccc1NC(=O)CN1C(=O)S/C(=C\c2cccn2-c2cccc(C(=O)O)c2)C1=O | . | . | . | . | ? | .
Cc1ccccc1-c1nc(Nc2ccncc2)c2ccccc2n1 | / | / | / | / | / | .
O=C(/C=C/c1ccc[nH]1)c1ccccc1 | . | . | . | . | 29.9µM | 79.4µM
C=CCN(C(=O)CCC(=O)Nc1cc(C)on1)C(C(=O)NC1CCCC1)c1ccc(CC)cc1 (centres undefined) | . | . | . | / | 26.7µM | ?
CCOC(=O)c1c(NC(=O)CSc2nnc(-c3cccnc3)o2)sc(C(C)=O)c1C | . | . | . | . | 11.9µM | ?
O=C(Oc1ccc(/C=N/Nc2ccccc2)cc1)c1ccccc1 | . | . | . | . | . | .
SMILES | KCNH2 3.1 block | MBNL1 CUG block | hERG WT inh | CBFb-RUNX1 inh | PLK1 PBD block | VDR inhibitor
CC[C@H](C)[C@H](NC(=O)[C@H](Cc1ccc(O)cc1)NC(=O)[C@@H](NC(=O)[C@@H](N)CCCN=C(N)N)C(C)C)C(=O)N[C@@H](Cc1cnc[nH]1)C(=O)N1CCC[C@H]1C(=O)N[C@@H](Cc1ccccc1)C(=O)O | / | / | / | . | / | .
COC1=CC(=O)c2ccccc2C1=O | . | / | . | / | . | .
Cc1ccc(C(=O)Nc2nnc(S(=O)(=O)N(C)Cc3ccco3)s2)cc1 | / | / | / | / | / | .
COc1ccc(-c2nc(Cn3c(SCc4ccccc4F)nc4ccncc43)c(C)o2)cc1OC | / | / | / | / | / | .
Cc1cccc(OCC(=O)Nc2ccc3c4c(cccc24)CC3)c1C | . | / | . | . | 27µM | .
OC(COCc1ccco1)CN1CCN(C(c2ccccc2)c2ccccc2)CC1 (centres undefined) | -104 | . | -76 | . | . | .
CC(C)(C)c1ccc(OCC(=O)NCC2(N3CCOCC3)CCCCC2)cc1 | / | / | / | / | / | .
COc1ccc(C(=O)O)cc1NC(=S)NC(=O)C(c1ccccc1)c1ccccc1 | . | . | . | / | 59.7µM | .
CC(=O)n1cc(N(C(=O)CCl)c2ccc(Cl)cc2)c2ccccc21 | . | . | . | . | . | 50.1µM
Cc1ccc(/C=C2\SC(=S)N(CCCC(=O)Nc3ccccc3C(=O)O)C2=O)cc1 | . | . | . | / | 18.9µM | ?
COc1ccc(N2CCN(c3oc(/C=C/c4ccccc4OC)nc3C#N)CC2)cc1 | / | / | / | / | / | .
COc1cccc(C2C(C(N)=O)=C(C)Nc3ncnn32)c1 (centres undefined) | / | / | / | / | / | .
c1ccc(Cn2nnnc2-c2ccco2)cc1 | . | . | . | . | . | .
COc1ccc(-n2nc(C(=O)NCC(=O)NCCCN3CCCCCC3)c3ccccc3c2=O)cc1Cl | -85.5 | . | . | ? | . | .
O=C(/C=C/c1cccc2ccccc12)c1ccncc1 | . | . | . | . | ? | 14.1µM
CCOC(=O)C(=Cc1ccc(Br)cc1)C(=O)OCC | . | . | . | . | 16.8µM | 10µM
CNC(=O)NC(=O)C(C)OC(=O)c1cc2c(s1)CCCCC2 (centres undefined) | -98.0 | ? | . | . | . | .
COc1ccccc1OCCCCN1CCN(C(c2ccccc2)c2ccccc2)CC1 | -93 | . | . | . | . | .
O=C(/C=C/c1ccccc1O)c1ccccc1 | . | / | . | / | . | 28.2µM
COc1ccc(/C=C2\SC(=S)N(CCCC(=O)NNC(=O)c3ccccc3O)C2=O)cc1 | . | . | . | . | 23.8µM | .
O=c1c(N2CCCCC2)csc2ccc(F)cc12 | / | / | / | / | / | .
O=[N+]([O-])c1cc(-c2nc(-c3ccccc3)no2)ccc1N1CCCCC1 | / | / | / | / | / | .
O=C(CCCCn1c(=O)c2ccccc2n(Cc2cccc(F)c2)c1=O)NCc1ccc2c(c1)OCO2 | / | / | / | / | / | .
O=C(Cc1ccccc1[N+](=O)[O-])NCc1ccc(Cl)cc1 | . | . | . | . | . | .
COc1cc(NC(=S)N2CCN(CCO)CC2)c(OC)cc1Cl | / | . | . | . | . | .
SMILES | KCNH2 3.1 block | MBNL1 CUG block | hERG WT inh | CBFb-RUNX1 inh | PLK1 PBD block | VDR inhibitor
Cc1nc2c(-c3ccc(F)cc3)c(C)nn2c(C)c1CCC(=O)NCc1cccc(Cl)c1 | / | / | / | / | / | .
CCOC(=O)c1cc(C)n(CC2CCC(C(=O)Nc3ccc(OC)cc3)CC2)c1C (centres undefined) | / | / | / | / | / | .
Cn1cc(CNCCCn2ncc3ccccc32)c(-c2ccccc2F)n1 | -96.8 | . | . | . | . | .
Cc1ccc(S(=O)(=O)NC(=O)NC2CCCCCCC2)cc1 | / | / | / | / | / | .
O=C(COc1ccc(Cl)cc1Cl)NCCN1CCCCC1 | . | / | . | / | . | /
COc1cc(C(=O)Nc2ccccc2SCc2cc(=O)n3nc(C)sc3n2)cc(OC)c1OC | . | . | . | / | 26.7µM | ?
